Hit rate of the full screen: of about 430,000 compounds, about 2,600 (0.6%) were called active. The sample as a whole holds a higher share of actives than the screen did. Unmarked numbers belong to inactive results. Cut-off read from the data, not from the text of the source: active = inhibition mostly above about 37% (no sharp cut-off); inactive = mostly below about 20%.

For this test, the system named is PriA–SSB C-terminal tail interaction (Klebsiella pneumoniae). Description: inhibitors of Klebsiella pneumoniae PriA binding to SSB C-terminal tail, primary screen, biochemical, AlphaScreen (AID 1272365).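 Note: plate controls were negative control peptide for no effect and reference peptide for full effect.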 The settings on record: AlphaScreen SSBct-PriA binding, biotinylated peptide; at 33 µM, stronger effect = higher value. On the technique in general: In Alpha technology, singlet oxygen from a donor bead excites a nearby acceptor bead.
One may read the inhibition as the relative decrease from the control value, in per cent. On to `Cc1cc(N2CCC(NC(=O)c3ccc4ncsc4c3)CC2)n[nH]1`, for which the inhibition is -7%.

In the case of `COc1ccc2oc(-c3csc(NC(=O)c4ccc(N5C(=O)CCC5=O)cc4)n3)cc2c1`, the inhibition is 6%.

With `Fc1cc(Br)ccc1NC(=S)Nc1cccnc1`, the inhibition was -8.39%.

With `CN(C)c1ccc(C=NN=C2NC(=O)/C(=C/c3ccc([N+](=O)[O-])cc3)S2)cc1`, the inhibition was -15.2%.

For `Cc1ccc(C(=O)N/C(=C\c2cccs2)C(=O)NCCc2ccccn2)cc1C`, the inhibition is -25.3%.

As for `O=S(=O)(Cc1ccccc1)NCC1CCN(c2cnccn2)CC1`, the inhibition was -1%.

Consider `Cc1ccc(C(=O)NC(=S)NCc2cccnc2)cc1`, for which the inhibition was 46.3% (active).

`COc1ccc(F)cc1S(=O)(=O)Nc1ccc2c(c1)CCCN2S(=O)(=O)c1ccccc1`: the inhibition was 1%.

Take `CC(=O)Nc1ccc(OCC(O)CN(c2ccc(C)cc2)S(C)(=O)=O)cc1` (stereo not drawn): the inhibition is -18%.

With `O=C(Nc1cc2ccccc2cc1NC(=O)c1ccc(N2C(=O)CCC2=O)cc1)c1ccc(N2C(=O)CCC2=O)cc1`, the inhibition is 0%.

On to `Cc1c(C(=O)NC(=S)NCc2cccnc2)oc2ccccc12`, for which the inhibition was -8.37%.

Regarding `O=C(c1ccccc1)c1ccccc1C(=O)N1CCC(Oc2ncccc2Cl)CC1`, the inhibition is 6%.

On to `O=C1/C(=C/c2cccs2)Oc2c1ccc1c2CN(Cc2ccccn2)CO1`, for which the inhibition is 101% (active).

With `COc1ccc(CCN2COc3ccc4c(c3C2)O/C(=C\c2ccco2)C4=O)cc1OC`, the inhibition is 3%.

Turning to `O=C(NN=Cc1cccc2ccccc12)c1cccnc1`, the inhibition was -10.5%.

In the case of `CCc1ccc(S(=O)(=O)NCC(O)COc2ccc(OC)cc2)cc1` (stereo not drawn), the inhibition is -7.77%.

Consider `COc1ncc(NC(=O)c2snnc2C)cn1`, for which the inhibition is 1%.

On to `COCCN(Cc1ccncc1)C(=O)c1ccco1`, for which the inhibition was -8%.

Regarding `Oc1ccc(C=NNC(=S)Nc2cccnc2)c(O)c1O`, the inhibition is 100% (active).

For the compound `O=C(Nc1nc(-c2ccc(Cl)cc2Cl)cs1)c1ccc(N2C(=O)CCC2=O)cc1`, the inhibition was 64% (active).

With `O=C(NCc1cccs1)C(=O)Nc1cccc(F)c1`, the inhibition is -15%.

Take `COc1ccccc1-n1cnc2cc(NS(=O)(=O)c3ccccc3)ccc21`: the inhibition was 73.9% (active).

`O=C(c1ccccn1)N1CC(N2C(=O)CCC2=O)C1`: the inhibition is -11%.

On to `COc1ccc(S(=O)(=O)NCCn2nc(-c3ccncc3)ccc2=O)cc1F`, for which the inhibition is -6%.

As for `Cc1cccc(OCCNC(=S)NC(=O)c2cccnc2)c1`, the inhibition was 1.76%.

For the compound `COc1ccc(OCC(O)CNc2ccc(C)cc2)cc1` (stereo not drawn), the inhibition is 36% (active).

As for `COCCCNC(=O)c1ccc2c(c1)ncn2-c1ccccc1OC`, the inhibition was -10.8%.

Consider `CCCCc1ccc(Nc2c(C(=O)N3CCSCC3)cnc3nc(C)ccc23)cc1`, for which the inhibition is -6%.
